Assay [1] can be described thus: Human pregnane X receptor (PXR) small molecule agonists, qHTS cell viability counter screen (AID 1346977). Note: nearly all actives have a fitted effect of over 50% in size. Note: potency is the fitted concentration of half-maximal effect. Summed up: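 PXR-Luc HepG2 cells in medium with 5% charcoal-stripped FBS were pre-incubated 5hr, then exposed to compounds for 24hr at 37C. Viability was read in the same wells by CellTiter-Fluor fluorescence, reagent added after 23hr with a 1hr incubation.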
On the technique in general: Quantitative high-throughput screening tests each substance at several concentrations.

Assay [2] is described as follows: Caspase-3/7 induction in HepG2 cells by small molecules, qHTS assay (AID 1346978). Note: nearly all actives have a fitted effect of over 15% in size. Note: potency is the fitted concentration of half-maximal effect. The method, boiled down:
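Wild-type HepG2 cells, 2,000/well, settled 5 hr at 37 C and 5% CO2, then compound-treated for 17 hr; caspase-3/7 activity read by luminescent Caspase-Glo 3/7 after 30 min at room temperature.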

The nature of assay [3]: Caspase-3/7 induction in CHO-K1 cells by small molecules, qHTS cell viability counter screen (AID 1346979). Note: nearly all actives have a fitted effect of over 35% in size. Note: potency is the fitted concentration of half-maximal effect. The method, boiled down:
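Wild-type CHO-K1 cells were seeded at 1,500 per well, rested 5hr at 37 C, then exposed to compounds in DMSO. After 16hr, CellTiter-Fluor reagent was added and fluorescence read 1hr later as the viability measure.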

Assay [4] can be described thus: Caspase-3/7 induction in CHO-K1 cells by small molecules, qHTS assay (AID 1346980). Note: nearly all actives have a fitted effect of over 15% in size. Note: potency is the fitted concentration of half-maximal effect. Summed up: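 Wild-type CHO-K1 cells exposed to compounds for 17hr at 37 C, 5% CO2. Caspase-3/7 activity then measured by Caspase-Glo 3/7 luminescence after 30min at room temperature.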
A short description of assay [5]: Caspase-3/7 induction in HepG2 cells by small molecules, qHTS cell viability counter screen (AID 1346981). Note: nearly all actives have a fitted effect of over 30% in size. Note: potency is the fitted concentration of half-maximal effect. The method, boiled down:
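Treatment of HepG2 cells with DMSO-delivered compounds ran 16 hr at 37 C following a 5-hr pre-incubation of 2,000 cells/well. CellTiter-Fluor fluorescence, read after 1 hr, served as the viability measure in a qHTS format.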

Assay [6] concerns the target Nuclear receptor subfamily 1 group I member 2 (Homo sapiens) (UniProt O75469). As to the kind of experiment: Human pregnane X receptor (PXR) small molecule agonists, qHTS assay (AID 1346982). Note: nearly all actives have a fitted effect of over 35% in size. Note: potency is the fitted concentration of half-maximal effect. Summed up:
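Stable HepG2 line reporting PXR-mediated CYP3A4 expression via luciferase. Treatment: 24 hr with compounds in DMSO at 37 C. Detection: ONE-Glo luminescence.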

Assay [7] deals with Nuclear receptor subfamily 1 group I member 2 (Rattus norvegicus) (UniProt Q9R1A7). Kind of assay: Rat pregnane X receptor (rPXR) activation by small molecules, qHTS assay (AID 1346983). Note: nearly all actives have a fitted effect of over 20% in size. The settings on record: rPXR luciferase reporter cells, One-Glo luminescence, 24 h; stronger effect = higher value. The method, boiled down:
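Cell-based rPXR activation assay: rPXR cells, 2,000 per well, rested 5hr at 37 C, then exposed to compounds in DMSO for 24 hr at 37 C. Luciferase activity read by One-Glo luminescence after 30 min at room temperature.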

Assay [8] has as its target Nuclear receptor subfamily 1 group I member 2 (Homo sapiens) (UniProt O75469). As to the kind of experiment: CYP3A4 induction through human pregnane X receptor (PXR) by small molecules, qHTS assay (AID 1346984). Note: nearly all actives have a fitted effect of over 40% in size. Note: potency is the fitted concentration of half-maximal effect. The method, boiled down: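 After 24 h at 37C with compound, DPX-2 cells (HepG2, co-transfected PXR response element and CYP3A4 promoter-luciferase) got 3uM final P450-Glo Luciferin-IPA for 3 h; One-Glo luminescence followed.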

For assay [9] the target is unchanged. Kind of assay: Human pregnane X receptor (PXR) activation by small molecules, qHTS assay (AID 1346985). Note: nearly all actives have a fitted effect of over 40% in size. Summed up: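 DPX-2 cells (HepG2 co-transfected with a PXR response element and a CYP3A4-promoter luciferase construct) were seeded at 2,000 per well, rested 5 hr at 37C, then exposed to DMSO-dissolved compounds for 24 hr. Activation was read as luciferase luminescence.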

The target in assay [10] is Acetylcholinesterase (Homo sapiens) (UniProt P22303). Kind of assay: Acetylcholinesterase (AChE) small molecule antagonists: colormetric cell-based qHTS assay (AID 1347395; calls by dose curve; note: nearly all actives have a fitted effect of over 30% in size). The method, boiled down:
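SH-SY5Y cells, plated overnight at 37 C, were exposed to compounds for 30 min at 37 C and 5% CO2. Acetylthiocholine plus DTNB was then added, and thiocholine from endogenous AChE was quantified colorimetrically after 90 min at 37 C.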

Assay [11] shares this target. As to the kind of experiment: Acetylcholinesterase (AChE) small molecule antagonists: enzyme-based qHTS assay (AID 1347397; calls by dose curve; note: nearly all actives have a fitted effect of over 55% in size). The settings on record: Potency: AChE enzyme activity inhibition. Summed up:
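Colorimetric DTNB read-out of thiocholine released from acetylthiocholine by recombinant human AChE (50 mU/mL as dispensed). Compounds were preincubated 30 min at RT before substrate/DTNB addition, with a 10 min RT reaction.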

The target is the same in assay [12]. Kind of assay: Acetylcholinesterase (AChE) small molecule antagonists: fluorescence cell-based qHTS assay (AID 1347398; calls by dose curve; note: nearly all actives have a fitted effect of over 50% in size). The settings on record: Potency: AChE activity. Summed up: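 SH-SY5Y, 2,000 cells/well, attached overnight; cmpd 30 min 37 C; acetylthiocholine/Thiolite Green cocktail 40 min RT; fluorescence Ex/Em 490/520 nm.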
For assay [13] the target is unchanged. Kind of assay: Acetylcholinesterase (AChE) small molecule antagonists: enzyme-based qHTS assay with human liver microsomes (AID 1347399; calls by dose curve; note: nearly all actives have a fitted effect of over 60% in size). The conditions noted are these: Potency: qHTS inhibition. The method, boiled down: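 Recombinant human AChE (50 mU/mL in the enzyme mix) and human liver microsomes (0.25 mg/mL final) were preincubated with compound and NADPH (0.25 mg/mL final) for 30 min at 37 C. Acetylthiocholine/DTNB was then added; thiocholine was read colorimetrically after 10 min at room temperature.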

Assay [14] deals with Cytochrome P450 2D6 (Homo sapiens) (UniProt P10635). As to the kind of experiment: Cytochrome P450 Family 2 Subfamily D Member 6 (CYP2D6) small molecule antagonists: luciferase reporter qHTS assay (AID 1671196). For activity change, negative = inhibition: series mostly up to about 120 µM. Note: nearly all actives have a fitted effect of over 50% in size. Note: potency is the fitted concentration of half-maximal effect. The method, boiled down: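 Chemicals tested for interference with CYP2D6 activity; proluciferin substrate, NADPH regeneration, 1 h at room temperature, luminescent detection.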
Cytochrome P450 2D6 (Homo sapiens), sequence (P10635 whole entry, looked up): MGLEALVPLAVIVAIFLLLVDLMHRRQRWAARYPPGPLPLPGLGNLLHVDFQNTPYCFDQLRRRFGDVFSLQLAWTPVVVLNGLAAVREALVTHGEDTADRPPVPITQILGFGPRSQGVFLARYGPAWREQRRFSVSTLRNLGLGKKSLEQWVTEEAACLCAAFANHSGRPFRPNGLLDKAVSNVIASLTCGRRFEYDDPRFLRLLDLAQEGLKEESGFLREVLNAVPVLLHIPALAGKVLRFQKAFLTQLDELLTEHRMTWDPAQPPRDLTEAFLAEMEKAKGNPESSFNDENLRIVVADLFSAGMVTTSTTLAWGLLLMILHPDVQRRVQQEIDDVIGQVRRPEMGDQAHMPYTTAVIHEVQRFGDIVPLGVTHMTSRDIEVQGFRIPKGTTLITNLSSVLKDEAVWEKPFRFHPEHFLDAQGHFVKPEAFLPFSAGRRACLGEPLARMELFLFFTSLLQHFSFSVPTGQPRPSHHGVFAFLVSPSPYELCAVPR
On the technique in general: Reporter assays use an easily measured gene product as a stand-in for the process of interest.

The target of assay [15] is Cytochrome P450 2C19 (Homo sapiens) (UniProt P33261). As to the kind of experiment: Cytochrome P450 Family 2 Subfamily C Member 19 (CYP2C19) small molecule antagonists: luciferase reporter qHTS assay (AID 1671197). For activity change, negative = inhibition: series mostly up to about 120 µM. Note: nearly all actives have a fitted effect of over 65% in size. Note: potency is the fitted concentration of half-maximal effect. Summed up: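 Relative luminescence units recorded 20 min after the detection reagent stopped a 1 h, 37C CYP2C19 reaction on proluciferin substrate, which was started by NADPH regeneration following 10 min room-temperature compound preincubation; ketoconazole positive control.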
Cytochrome P450 2C19 (Homo sapiens), sequence (P33261 whole entry, looked up): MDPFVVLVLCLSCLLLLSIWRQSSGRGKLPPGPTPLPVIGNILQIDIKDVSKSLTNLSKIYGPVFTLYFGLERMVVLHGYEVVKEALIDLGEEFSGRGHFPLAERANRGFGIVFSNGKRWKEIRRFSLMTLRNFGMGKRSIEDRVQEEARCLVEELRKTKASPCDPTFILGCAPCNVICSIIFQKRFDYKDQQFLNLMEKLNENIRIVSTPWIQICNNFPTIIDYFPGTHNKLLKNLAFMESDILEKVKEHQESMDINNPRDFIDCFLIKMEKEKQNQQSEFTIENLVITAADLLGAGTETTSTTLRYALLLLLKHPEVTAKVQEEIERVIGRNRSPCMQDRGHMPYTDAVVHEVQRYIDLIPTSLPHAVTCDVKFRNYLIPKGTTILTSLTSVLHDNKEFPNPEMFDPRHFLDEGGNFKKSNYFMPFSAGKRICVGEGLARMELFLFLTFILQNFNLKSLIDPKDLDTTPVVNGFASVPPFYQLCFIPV

The target in assay [16] is Cytochrome P450 2C9 (Homo sapiens) (UniProt P11712). As to the kind of experiment: Cytochrome P450 Family 2 Subfamily C Member 9 (CYP2C9) small molecule antagonists: luciferase reporter qHTS assay (AID 1671198). For activity change, negative = inhibition: series mostly up to about 120 µM. Note: nearly all actives have a fitted effect of over 50% in size. Note: potency is the fitted concentration of half-maximal effect. Summed up:
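P450-Glo proluciferin substrate with CYP2C9 enzyme; 10 min RT preincubation, then NADPH regeneration 1 h at 37C; luciferin detection reagent 20 min RT, luminescence in relative luminescence units.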

The target in assay [17] is Cytochrome P450 1A2 (Homo sapiens) (UniProt P05177). Kind of assay: Cytochrome P450 Family 1 Subfamily A Member 2 (CYP1A2) small molecule antagonists: luciferase reporter qHTS assay (AID 1671199). For activity change, negative = inhibition: series mostly up to about 120 µM. Note: nearly all actives have a fitted effect of over 50% in size. Note: potency is the fitted concentration of half-maximal effect. The method, boiled down:
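Read-out is luminescence from luciferin detection reagent (20 min) proportional to CYP1A2 activity; compounds in DMSO preincubated 10 min with enzyme and proluciferin substrate, then NADPH regeneration solution, 1 h, room temperature.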

Assay [18] deals with Voltage-gated inwardly rectifying potassium channel KCNH2 (Homo sapiens) (UniProt Q12809). Kind of assay: Human Ether-a-go-go-Related Gene (hERG) channel small molecule antagonists: fluorescence cell-based qHTS assay (AID 1671200). The method, boiled down:
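U2OS cells expressing the channel were plated at 1000 cells/well, incubated overnight at 37 C, then loaded with FluxOR II thallium-sensitive dye for 1 h at room temperature in the dark, with a further 10 min at room temperature before stimulation.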
A general note: hERG is a cardiac potassium channel; its block is linked to QT prolongation.

For assay [19], the target named is Cytochrome P450 3A4 (Homo sapiens) (UniProt P08684). Kind of assay: Cytochrome P450 Family 3 Subfamily A Member 4 (CYP3A4) small molecule antagonists: luciferase reporter qHTS assay (AID 1671201). Summed up: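 P450-Glo CYP3A4 system with proluciferin substrate; compounds preincubated 10 min RT with enzyme-substrate mix, then NADPH regeneration added for 1 h RT. Detection reagent 20 min, luminescence read as relative luminescence units.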
Cytochrome P450 3A4 (Homo sapiens), sequence (P08684 whole entry, looked up): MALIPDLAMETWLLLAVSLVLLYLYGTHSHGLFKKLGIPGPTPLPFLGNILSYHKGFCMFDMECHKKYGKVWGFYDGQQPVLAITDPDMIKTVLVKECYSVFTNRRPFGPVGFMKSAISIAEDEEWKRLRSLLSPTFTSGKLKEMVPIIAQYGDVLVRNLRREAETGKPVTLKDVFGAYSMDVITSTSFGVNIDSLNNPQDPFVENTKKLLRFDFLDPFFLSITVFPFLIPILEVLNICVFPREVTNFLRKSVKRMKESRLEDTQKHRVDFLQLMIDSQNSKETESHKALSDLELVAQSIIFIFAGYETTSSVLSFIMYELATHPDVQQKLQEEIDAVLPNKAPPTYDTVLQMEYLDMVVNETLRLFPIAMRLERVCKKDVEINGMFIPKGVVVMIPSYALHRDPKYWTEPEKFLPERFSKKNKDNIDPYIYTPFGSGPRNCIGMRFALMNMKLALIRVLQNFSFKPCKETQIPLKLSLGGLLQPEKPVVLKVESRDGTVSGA

SMILES strings stand for the structures. Where “and” joins values, the source holds several entries; their conditions need not be identical. Equal entries are not always repeated. Inconclusive results are not listed. Some compounds were tested as several samples or in several runs, with calls that do not always agree. Calls of active or inactive are those of the source. Unless noted, calls come from the whole dose curve; as a rule, active = well fitted curve in the direction sought with a large enough effect in the repeat runs; inconclusive = weak or mixed curves; inactive = no such curve, though single readings can be large; an effect the other way counts as inactive or inconclusive.
% is set by controls: 0 for no effect and ±100 for the full control effect.

Voltage-gated inwardly rectifying potassium channel KCNH2 (Homo sapiens), sequence (Q12809 whole entry, looked up): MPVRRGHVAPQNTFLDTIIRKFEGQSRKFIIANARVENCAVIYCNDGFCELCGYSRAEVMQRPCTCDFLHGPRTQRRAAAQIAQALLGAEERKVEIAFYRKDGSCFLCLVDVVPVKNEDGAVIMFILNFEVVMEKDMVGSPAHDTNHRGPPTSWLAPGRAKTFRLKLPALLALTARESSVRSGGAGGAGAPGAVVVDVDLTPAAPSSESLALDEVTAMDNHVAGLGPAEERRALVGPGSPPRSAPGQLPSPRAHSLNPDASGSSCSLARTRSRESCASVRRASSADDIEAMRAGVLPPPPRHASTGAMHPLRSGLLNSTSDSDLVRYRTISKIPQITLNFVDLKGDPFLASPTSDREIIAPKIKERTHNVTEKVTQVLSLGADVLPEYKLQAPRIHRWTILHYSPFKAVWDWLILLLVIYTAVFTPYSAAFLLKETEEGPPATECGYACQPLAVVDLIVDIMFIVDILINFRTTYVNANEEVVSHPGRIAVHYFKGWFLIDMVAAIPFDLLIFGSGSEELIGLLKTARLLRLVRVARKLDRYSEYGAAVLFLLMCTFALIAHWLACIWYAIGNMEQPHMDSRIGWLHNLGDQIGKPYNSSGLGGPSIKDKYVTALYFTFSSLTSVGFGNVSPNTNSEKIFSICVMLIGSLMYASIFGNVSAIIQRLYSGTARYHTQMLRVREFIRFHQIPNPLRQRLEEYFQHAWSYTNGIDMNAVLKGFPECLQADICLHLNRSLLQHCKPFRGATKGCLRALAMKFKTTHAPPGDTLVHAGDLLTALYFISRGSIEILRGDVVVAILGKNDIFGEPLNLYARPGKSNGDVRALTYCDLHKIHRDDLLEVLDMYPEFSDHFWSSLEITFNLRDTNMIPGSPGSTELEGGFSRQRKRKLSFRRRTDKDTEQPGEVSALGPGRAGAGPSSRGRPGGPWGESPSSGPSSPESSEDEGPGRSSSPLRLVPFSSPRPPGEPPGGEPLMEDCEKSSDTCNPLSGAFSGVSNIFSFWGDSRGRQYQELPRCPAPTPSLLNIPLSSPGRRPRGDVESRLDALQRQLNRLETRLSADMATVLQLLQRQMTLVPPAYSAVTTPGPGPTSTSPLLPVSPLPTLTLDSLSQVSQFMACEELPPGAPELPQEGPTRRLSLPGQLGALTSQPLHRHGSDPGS
Cytochrome P450 2C9 (Homo sapiens), sequence (P11712 whole entry, looked up): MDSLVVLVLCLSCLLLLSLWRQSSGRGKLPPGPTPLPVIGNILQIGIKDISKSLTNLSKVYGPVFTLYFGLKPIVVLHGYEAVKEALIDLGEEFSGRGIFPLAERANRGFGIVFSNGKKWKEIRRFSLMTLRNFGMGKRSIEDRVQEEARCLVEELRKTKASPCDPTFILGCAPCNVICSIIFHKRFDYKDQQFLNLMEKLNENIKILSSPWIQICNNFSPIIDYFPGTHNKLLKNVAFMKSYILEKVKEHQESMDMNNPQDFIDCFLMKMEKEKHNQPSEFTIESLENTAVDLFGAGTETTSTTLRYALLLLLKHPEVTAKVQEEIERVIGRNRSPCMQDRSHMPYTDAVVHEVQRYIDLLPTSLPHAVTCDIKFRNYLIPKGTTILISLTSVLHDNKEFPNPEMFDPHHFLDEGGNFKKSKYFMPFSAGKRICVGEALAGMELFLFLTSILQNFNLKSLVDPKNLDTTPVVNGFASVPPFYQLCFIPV
Nuclear receptor subfamily 1 group I member 2 (Homo sapiens), sequence (O75469 whole entry, looked up): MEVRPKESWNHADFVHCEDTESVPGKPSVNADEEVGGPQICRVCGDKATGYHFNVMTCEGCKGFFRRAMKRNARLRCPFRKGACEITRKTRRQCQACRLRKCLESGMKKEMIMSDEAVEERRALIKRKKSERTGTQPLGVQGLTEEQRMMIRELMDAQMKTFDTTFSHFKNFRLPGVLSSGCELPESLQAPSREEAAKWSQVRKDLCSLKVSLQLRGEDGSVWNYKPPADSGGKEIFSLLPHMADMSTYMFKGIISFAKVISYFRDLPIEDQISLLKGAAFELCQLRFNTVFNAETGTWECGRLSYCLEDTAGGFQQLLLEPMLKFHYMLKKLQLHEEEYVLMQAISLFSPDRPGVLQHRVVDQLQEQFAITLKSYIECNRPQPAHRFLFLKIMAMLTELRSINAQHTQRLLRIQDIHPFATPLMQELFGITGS
Acetylcholinesterase (Homo sapiens), sequence (P22303 whole entry, looked up): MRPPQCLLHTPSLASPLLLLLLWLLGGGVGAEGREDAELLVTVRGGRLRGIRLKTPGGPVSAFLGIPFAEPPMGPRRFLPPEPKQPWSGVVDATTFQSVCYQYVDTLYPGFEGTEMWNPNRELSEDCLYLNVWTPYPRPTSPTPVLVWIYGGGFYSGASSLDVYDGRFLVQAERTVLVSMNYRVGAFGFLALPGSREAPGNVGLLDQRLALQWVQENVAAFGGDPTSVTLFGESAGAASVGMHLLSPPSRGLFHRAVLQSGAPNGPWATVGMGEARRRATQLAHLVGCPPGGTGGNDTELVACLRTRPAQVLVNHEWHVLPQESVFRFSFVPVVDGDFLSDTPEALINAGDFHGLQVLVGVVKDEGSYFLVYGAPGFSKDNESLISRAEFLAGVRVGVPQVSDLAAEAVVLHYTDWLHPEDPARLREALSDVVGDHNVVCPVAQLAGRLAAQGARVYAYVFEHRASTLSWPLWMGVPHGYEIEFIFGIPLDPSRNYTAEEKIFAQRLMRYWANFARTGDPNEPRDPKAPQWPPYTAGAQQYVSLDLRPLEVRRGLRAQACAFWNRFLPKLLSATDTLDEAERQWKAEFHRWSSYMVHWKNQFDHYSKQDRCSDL
Cytochrome P450 1A2 (Homo sapiens), sequence (P05177 whole entry, looked up): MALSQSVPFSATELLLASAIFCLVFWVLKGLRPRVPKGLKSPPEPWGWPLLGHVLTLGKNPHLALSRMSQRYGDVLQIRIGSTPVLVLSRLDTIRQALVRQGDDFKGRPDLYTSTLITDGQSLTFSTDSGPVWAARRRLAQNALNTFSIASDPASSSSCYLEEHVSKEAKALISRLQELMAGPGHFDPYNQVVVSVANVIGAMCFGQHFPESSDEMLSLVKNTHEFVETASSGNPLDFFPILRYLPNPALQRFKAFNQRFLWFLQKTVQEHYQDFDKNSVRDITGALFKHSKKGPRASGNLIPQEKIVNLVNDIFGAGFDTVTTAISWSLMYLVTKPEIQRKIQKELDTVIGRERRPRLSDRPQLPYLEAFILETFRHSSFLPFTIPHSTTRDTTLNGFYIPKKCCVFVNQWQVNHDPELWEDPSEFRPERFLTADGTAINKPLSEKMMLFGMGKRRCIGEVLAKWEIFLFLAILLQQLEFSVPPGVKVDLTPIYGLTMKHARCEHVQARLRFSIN

As to `O=[N+]([O-])/N=C1\NCCN1Cc1ccc(Cl)nc1`, the Potency entry in assay [1], in assay [2], in assay [3], in assay [4], in [5] and in [6] was “inactive” each time. For the same compound, the Potency result in [8], in [10], in assay [11], in [12], in assay [13] and in [14] was “inactive” in each case. In addition, the Potency entry in assay [15], in assay [16], in [17], in assay [18] and in assay [19] was “inactive” throughout. Further, in assay [7], the max activation was -0.749% (inactive). In addition, in assay [9], the result was inactive.
On to `ClC(Cl)(Cl)Br`, for which the Potency result in assay [1], in assay [2], in assay [3], in assay [4], in [5] and in assay [6] was “inactive” throughout. The Potency entry in assay [10], in assay [11], in assay [12], in assay [13], in [14] and in [17] was “inactive” throughout. In addition, the Potency result in assay [18] and in [19] was “inactive” throughout. In addition, in assay [15], the Potency was 39.4 µM (active). In addition, the activity change, negative = inhibition in assay [15] is 17.8% [at 23.6 µM] (inactive); in [16], -6.85% [at 23.6 µM] (inactive).
In the case of `CS(=O)(=O)NC(=O)c1cc(Oc2ccc(C(F)(F)F)cc2Cl)ccc1[N+](=O)[O-]`, the Potency entry in assay [1], in assay [2], in [3], in assay [4], in [5] and in assay [10] was “inactive” throughout. The Potency result in assay [11], in assay [12], in assay [13], in assay [14], in [17] and in assay [18] was “inactive” throughout. Also, the Potency in assay [6] was 26.4 µM (active) and 7.7 µM (active); in [15], “inactive and 79.6 µM (active)”; in [16], 19.3 µM (active) and 17.8 µM (active).
As for `CC(C)(c1ccccc1)c1ccc(O)c(C(C)(C)c2ccccc2)c1`, the Potency was 35.5 µM (active) and 48.6 µM (active) in assay [1]; 42.9 µM (active) and 68.6 µM (active) in [2]; 30.4 µM (active) and 43.3 µM (active) in [3]; 27.1 µM (active) and 61.1 µM (active) in assay [4]; 54 µM (active) in [5]; 1.92 µM (active) and 3.86 µM (active) in [6]. The Potency in assay [14] was 25 µM (active) and 35.6 µM (active); in assay [15], 5.59 µM (active) and 3.56 µM (active); in [16], 3.96 µM (active) and 2.83 µM (active); in assay [17], 35.3 µM (active) and 35.6 µM (active). The Potency entry in assay [10], in assay [11], in [12] and in [13] was “inactive” each time.
On to `c1ccc2c(c1)Nc1ccccc1S2`, for which the Potency entry in [1], in [2], in assay [4], in assay [5], in assay [10] and in assay [11] was “inactive” each time. For the same compound, the Potency result in [12], in assay [13], in [14], in assay [16] and in assay [18] was “inactive” in each case. Besides, the Potency is 68.6 µM (active) and inactive in [3]; 27.3 µM (active) in [6]; 0.708 µM (active) in [8]; 2.24 µM (active) and 8.71 µM (active) in [15]; 731 nM (active) and 645 nM (active) in assay [17]. Moreover, the max activation in assay [7] was -0.408% (inactive). The outcome in assay [9] was inactive.

These data come from PubChem BioAssay (Tox21).
